# Results filed as inconclusive are left out. Entries that show only a call come without a potency. Activity calls are given as the source filed them. The call rests on the fitted dose curve; in most records, active means well fitted inhibition curve with a large enough effect; inconclusive means small, poorly fitted or top-dose-only effect, or effect the other way; inactive means flat fitted curve, though single readings scatter.
# Target: ATPase family AAA domain-containing protein 5 (Homo sapiens) (UniProt Q96QE3)
# Sequence (Q96QE3 whole entry, looked up, the tested form may be a part): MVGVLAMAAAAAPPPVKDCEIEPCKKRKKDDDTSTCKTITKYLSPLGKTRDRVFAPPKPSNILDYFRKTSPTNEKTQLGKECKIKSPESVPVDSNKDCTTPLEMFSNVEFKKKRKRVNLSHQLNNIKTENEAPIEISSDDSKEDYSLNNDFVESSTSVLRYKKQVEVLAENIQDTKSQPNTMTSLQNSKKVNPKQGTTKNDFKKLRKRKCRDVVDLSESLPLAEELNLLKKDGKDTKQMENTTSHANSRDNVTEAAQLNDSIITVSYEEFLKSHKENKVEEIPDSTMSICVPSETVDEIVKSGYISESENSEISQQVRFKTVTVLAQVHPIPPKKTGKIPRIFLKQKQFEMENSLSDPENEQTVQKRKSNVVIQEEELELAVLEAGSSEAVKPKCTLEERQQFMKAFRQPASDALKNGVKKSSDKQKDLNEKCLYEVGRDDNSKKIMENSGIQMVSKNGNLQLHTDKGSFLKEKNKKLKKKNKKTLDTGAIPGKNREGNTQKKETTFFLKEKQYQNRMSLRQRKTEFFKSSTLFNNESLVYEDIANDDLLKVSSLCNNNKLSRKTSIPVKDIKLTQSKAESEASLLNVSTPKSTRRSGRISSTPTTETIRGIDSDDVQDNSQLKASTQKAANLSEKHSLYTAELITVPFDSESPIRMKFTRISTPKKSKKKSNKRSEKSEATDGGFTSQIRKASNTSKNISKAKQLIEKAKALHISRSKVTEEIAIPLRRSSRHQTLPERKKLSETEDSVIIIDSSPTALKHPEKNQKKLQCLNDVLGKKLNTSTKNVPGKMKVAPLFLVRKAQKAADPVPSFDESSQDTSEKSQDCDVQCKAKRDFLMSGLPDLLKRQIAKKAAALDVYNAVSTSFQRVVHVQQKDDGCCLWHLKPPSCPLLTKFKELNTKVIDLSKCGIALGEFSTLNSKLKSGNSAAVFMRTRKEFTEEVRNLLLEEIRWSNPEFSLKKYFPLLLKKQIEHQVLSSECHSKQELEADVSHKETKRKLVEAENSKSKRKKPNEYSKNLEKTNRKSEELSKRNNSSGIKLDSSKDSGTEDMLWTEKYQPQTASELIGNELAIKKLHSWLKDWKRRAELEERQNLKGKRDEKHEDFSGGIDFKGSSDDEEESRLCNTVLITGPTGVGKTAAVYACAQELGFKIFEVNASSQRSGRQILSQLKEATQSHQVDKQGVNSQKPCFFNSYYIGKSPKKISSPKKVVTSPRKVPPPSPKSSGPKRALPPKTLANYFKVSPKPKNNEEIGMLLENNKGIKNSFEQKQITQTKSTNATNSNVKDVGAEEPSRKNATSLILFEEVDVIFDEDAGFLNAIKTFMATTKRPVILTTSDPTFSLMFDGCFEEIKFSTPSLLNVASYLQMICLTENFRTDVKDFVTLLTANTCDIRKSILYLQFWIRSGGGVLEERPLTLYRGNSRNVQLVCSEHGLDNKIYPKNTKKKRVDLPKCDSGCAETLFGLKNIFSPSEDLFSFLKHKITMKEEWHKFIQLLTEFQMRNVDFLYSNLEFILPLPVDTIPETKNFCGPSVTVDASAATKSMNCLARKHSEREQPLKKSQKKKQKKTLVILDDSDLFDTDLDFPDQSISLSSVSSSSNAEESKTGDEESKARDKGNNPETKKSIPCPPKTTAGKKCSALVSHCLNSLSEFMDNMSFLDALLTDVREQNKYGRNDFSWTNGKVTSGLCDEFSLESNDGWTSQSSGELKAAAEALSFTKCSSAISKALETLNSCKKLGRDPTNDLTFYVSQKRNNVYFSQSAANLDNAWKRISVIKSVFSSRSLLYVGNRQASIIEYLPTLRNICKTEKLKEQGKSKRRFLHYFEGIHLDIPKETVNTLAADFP
# Assay: Validation screen for small molecules that inhibit ELG1-dependent DNA repair in human embryonic kidney (HEK293T) cells expressing luciferase-tagged ELG1 (AID 493107); further: nearly all actives have a fitted effect of over 70% in size
# Details: HEK293T ELG1-luciferase level, luminescence, 5-fluorouridine co-treatment, 16 h; series mostly up to 46.1 µM
# From the text: NIH Molecular Libraries Probe Production Network [MLPCN]
# NIH Chemical Genomics Center [NCGC]
# Assay Provider: Kyungjae Myung, NHGRI, NIH
# Keywords: MLPCN, qHTS, NCGC, genotoxicity, cancer
# Cancer cells divide rapidly compared to normal cells in the body. During cell division, cancer cells need to duplicate their genome by DNA replication. The failure of genome duplication leads to cancer cells' death. Therefore, inhibitors of DNA replication could specifically kill cancer cells. Based on this concept, many chemotherapeutic agents were developed and have been used to treat cancer patients. However, there are a limited number of agents available in the clinical setting, and some of those that do exist have low efficacy and severe side effects. Therefore, if we can find the compounds that effectively block DNA replication either by directly damaging DNA or by inhibiting other cellular mechanisms, the options for cancer treatment will be broadened. With this in mind, we developed a quantitative high-throughput ELG1-luciferase reporter gene assay. Small molecules that specifically block ELG1 function in response to DNA damage can be identified by monitoring the suppression of luciferase activity. Since ELG1 defines a pathway for repairing DNA damage, agents blocking ELG1 function can be used to sensitize cancer cells to chemotherapeutic agents whose mechanism of action involves the induction of DNA damage.
# For genotoxicity screening, 2,000 cells in 4 uL/well were dispensed into white, solid-bottom 1536-well plates using a solenoid-based dispenser. Following transfer of 1 uL 5-Fluorouridine and 23 nL compound or DMSO vehicle by a pin tool, the plates were incubated 16 hr at 37 °C and 5% CO2. 5 ul ONE-Glo (Promega) was then added to each plate and following a 30 min incubation at room temperature, luciferase activity was quantified on a ViewLux CCD-based plate reader.
# Potency means the concentration at half of the fitted maximal effect.
row,SMILES,Potency
1,CC(=O)C(C)=O,inactive
2,N[C@@H](Cc1c[nH]c2ccccc12)C(=O)O,inactive
3,COc1cc(N)c(Cl)cc1C(=O)OCCN1CCCCC1,inactive
4,CC(=O)[C@H]1CCC2C3CC=C4C[C@@H](OS(=O)(=O)O)CC[C@]4(C)C3CC[C@@]21C (stereo not given in full),inactive
5,O=C1NC(=O)c2cc(Nc3ccccc3)c(Nc3ccccc3)cc21,13 µM (active)
6,Nc1ccc(CCNc2ncnc3c2ncn3C2OC(CO)C(O)C2O)cc1 (stereo not given),inactive
7,N=C(N)SCCN,inactive
8,CCC(=O)N1CCN(C(=O)c2ccccc2)CC1,inactive
9,O[Si](CCCN1CCCCC1)(c1ccc(F)cc1)C1CCCCC1 (stereo not given),inactive
10,Nc1ccc(-c2nc3ccc(-c4nc5ccc(N)cc5[nH]4)cc3[nH]2)cc1,inactive
11,CN1C2CCC1CC(OC(c1ccccc1)c1ccccc1)C2 (stereo not given),inactive
12,Nc1ccc2c3c(cccc13)C(=O)NC2=O,inactive
13,CC(=O)SC1CC2=CC(=O)CC[C@]2(C)C2CC[C@@]3(C)C(CC[C@@]34CCC(=O)O4)C12 (stereo not given in full),7.3 µM (active)
14,Nn1nnc2ccccc21,inactive
15,O=c1onc2cnc3ccccc3n12,inactive
16,CSC(N)=NCCC[C@H](N)C(=O)O,inactive
17,Cc1nc(N=Nc2ccc(S(=O)(=O)O)cc2S(=O)(=O)O)c(COP(=O)(O)O)c(C=O)c1O,inactive
18,CN1Cc2sccc2C(c2ccc(O)c(O)c2)C1 (stereo not given),inactive
19,CC[C@H](NC(=O)c1c(C)c(-c2ccccc2)nc2ccccc12)c1ccccc1,inactive
20,CC[n+]1c(/C=C/C=C2/N(C)c3ccccc3C2(C)C)sc2ccccc21,2.31 µM (active)

row,SMILES,Potency
1,O=C(O)C1=CCCN(CCON=C(c2ccccc2)c2ccccc2)C1,inactive
2,CC(=O)O[C@H]1CC2(C)[C@@H](C[C@@H](O)[C@H]3[C@@]4(C)CC[C@@H](O)[C@@H](C)[C@@H]4CC[C@@]32C)C1=C(CCC=C(C)C)C(=O)O (stereo not given in full),inactive
3,Cc1cccc(C)c1OCC(N)C(C)C (stereo not given),inactive
4,N[C@H](C(=O)O)c1cc(O)cc(O)c1,inactive
5,C=CC[C@H](N)C(=O)O,inactive
6,Cn1cc(C(F)(F)F)nc1-c1ccc(OCC(O)CNCCOc2ccc(O)c(C(N)=O)c2)cc1 (stereo not given),inactive
7,NCCS(=O)O,inactive
8,Cc1nc(N=Nc2ccc(C(=O)O)cc2)c(COP(=O)(O)O)c(C=O)c1O,inactive
9,CCN1C(=O)C=CC1=O,inactive
10,O=C(O)/C(=C/c1c(C(=O)O)[nH]c2cc(Cl)cc(Cl)c12)c1ccccc1,inactive
11,CO/N=C(\C(=O)N[C@@H]1C(=O)N2C(C(=O)O)=C(CSc3nc(=O)c(O)nn3C)CSC12)c1csc(N)n1 (stereo not given in full),inactive
12,Oc1ccc(/C=C/c2ccc(/C=C/c3ccc(O)cc3)c(Br)c2)cc1,inactive
13,O=C(O)c1cccnc1C(=O)O,inactive
14,CC(N)(Cc1ccc(O)c(O)c1)C(=O)O (stereo not given),inactive
15,CN[C@H](CC(=O)O)C(=O)O,inactive
16,COc1cc([C@@H]2c3cc4c(cc3[C@H](O)C3COC(=O)[C@@H]32)OCO4)cc(OC)c1OC (stereo not given in full),inactive
17,CN(CC[C@@H](Oc1ccc(C(F)(F)F)cc1)c1ccccc1)CC(=O)O,inactive
18,Cc1ccc([N+](=O)[O-])cc1S(=O)(=O)N(C)C,inactive
19,C=C1C[C@@]23CC[C@H]4[C@@](C)(CCC[C@@]4(C)C(=O)O)[C@@H]2CC[C@]1(O)C3,inactive
20,CC1CCN(CC[C@H]2CCCN2S(=O)(=O)c2cccc(O)c2)CC1,inactive

# Reference: PubChem BioAssay (NCATS)
